Screening results as filed in PubChem BioAssay.
An excerpt weighted towards active compounds, which were near 2.2% of everything screened.
ERG Ets-DNA blk – qHTS for Small Molecule Inhibitors of the ERG Ets/DNA interaction. fluorescence polarization, His-ERG Ets domain / labelled DNA. Potency, µM (series often up to 76.9 µM), most hits filed as inhibitors. actives 0.028% (n = 370,000). AID 624246, 2012; active = well fitted inhibition curve with a large enough effect in the polarisation, with a control signal flat; inconclusive = small, poorly fitted or top-dose-only effect, or effect the other way, or a change in a side signal; inactive = no such curve, though single readings can be large or run the other way; the % refers to the polarisation;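 also: polarization taken with two DNA probes labelled with fluorescein and Texas red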
Target sequence (P11308 whole entry, looked up, the tested form may be a part): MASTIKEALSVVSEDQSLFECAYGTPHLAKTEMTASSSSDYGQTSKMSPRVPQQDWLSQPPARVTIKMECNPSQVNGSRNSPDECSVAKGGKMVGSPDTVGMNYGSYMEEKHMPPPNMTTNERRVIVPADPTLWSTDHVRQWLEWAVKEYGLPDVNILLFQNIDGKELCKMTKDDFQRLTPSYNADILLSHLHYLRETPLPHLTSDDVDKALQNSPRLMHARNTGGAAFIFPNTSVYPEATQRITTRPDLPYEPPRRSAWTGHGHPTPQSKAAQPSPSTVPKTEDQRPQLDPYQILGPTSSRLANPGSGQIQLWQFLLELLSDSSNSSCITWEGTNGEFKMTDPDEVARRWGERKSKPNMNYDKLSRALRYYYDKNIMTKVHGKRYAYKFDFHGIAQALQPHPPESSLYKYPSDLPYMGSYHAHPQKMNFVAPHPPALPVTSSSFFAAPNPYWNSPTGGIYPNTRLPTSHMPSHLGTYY
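His-tagged ERG Ets domain (1 uM in the protein solution; 300mM KCl, 50mM Tris-HCl, 1mM EDTA, 1mM DTT, pH 7.5) received compound, then a probe mix of 5 nM fluorescein-DNA and 100nM Texas-615-DNA. Fluorescence polarization was read for both dyes.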
TDP43 rescue – qHTS of TDP-43 Inhibitors; TDP-43 expressing yeast growth rescue, BacTiter-Glo, 24 h; Potency, µM (doses to about 46.1 µM), usual class: activators; actives 1.8% (n = 410,000); also: nearly all actives have a fitted effect of over 50% in size
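Cell-based yeast growth screen: TDP-43 expression induced in galactose, inoculum OD600=0.02 after raffinose pregrowth to mid-log. Read-out BacTiter-Glo luminescence at 24 hr, 30 deg C; inhibition of toxicity seen as signal increase.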
Abeta rescue – qHTS for compounds that reverse cellular toxicity of Amyloid beta (A-beta) peptide in yeast: Primary Screen. Potency, µM (series often up to 46.1 µM), actives largely listed as activators. actives 0.063% (n = 410,000). yeast expressing A-beta42, growth rescue, OD600, 48 h; response scale: 0% DMSO, 100% iron-clioquinol control; also: nearly all actives have a fitted effect of over 55% in size
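Yeast growth medium received pinned compounds, then yeast cells expressing toxic A-beta were added; plates incubated at 30 C for 48 hr. Growth read as absorbance at 600 nm, normalized to DMSO and equimolar FeCl3 plus clioquinol controls.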
aSyn yeast inh – qHTS of alpha-syn Inhibitors; actives 0.14% (n = 370,000); Yeast expressing alpha-synuclein, growth rescue, BacTiter-Glo, 24 h; Potency, µM (doses to about 46.1 µM), actives largely listed as activators; also: nearly all actives have a fitted effect of over 65% in size
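Readout is rescue of growth in alpha-synuclein-expressing yeast, so inhibitors of toxicity appear as activators. Growth after 24 hr at 30 deg C in galactose medium is quantified by luminescence.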
Mito fusion act – qHTS Assay for Small Molecule Inhibitors of Mitochondrial Division or Activators of Mitochondrial Fusion; S. cerevisiae fusion-defective mutant growth rescue, CellTiterGlo 48 h; Potency, µM (highest dose often 46.1 µM), actives largely listed as activators; actives 0.23% (n = 320,000); also: nearly all actives have a fitted effect of over 45% in size
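Growth-rescue viability read-out: after 48 h at the non-permissive 37C in glycerol/ethanol YPEG, yeast mitochondrial fusion mutants are measured by CellTiterGlo luminescence; compounds (23 nl pinned per well) restoring growth score as division inhibitors or fusion activators.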
FUS suppressor – qHTS for Suppressors of FUS Proteinopathy: Primary screen using FUS-linked yeast assay; S. cerevisiae FUS-expressing, growth rescue, OD600, 24 h; actives 0.24% (n = 390,000); AID 1347120, 2019; Potency, µM (highest dose often 76.6 µM), hits mostly activators; also: nearly all actives have a fitted effect of over 55% in size
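Compound concentration series was pinned onto galactose-induced FUS-expressing yeast seeded at OD 0.005. Plates sat 24hr at 30C; absorbance at 600 nm gave growth. DMSO served as background control.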
Numbers stand for hits; i = inactive; ? = inconclusive; nt = not tested or not shown; ! = not active in a repeat. Unless noted, calls follow the shape of the dose curve; as a rule, active = well fitted curve in the direction sought with a large enough effect; inconclusive = small, poorly fitted or top-dose-only effect, or another doubt; inactive = no such curve, though single readings can be large; an effect the other way counts as inactive or inconclusive.

SMILES	ERG Ets-DNA blk	TDP43 rescue	Abeta rescue	aSyn yeast inh	Mito fusion act	FUS suppressor
CC1CCN(c2ccc3c(c2)S(=O)(=O)c2cccc(C(=O)NC[C@@H]4CCCO4)c2C3=O)CC1	i	i	i	i	nt	i
COc1ccccc1N1CCN(C(=O)CCNS(=O)(=O)c2ccc(Br)s2)CC1	i	22.4µM	i	?	i	i
COc1cc(C(=O)Nc2ccc(C(C)=O)cc2)c(Br)c(OC)c1OC	i	i	i	i	i	nt
COCCNC(=O)c1ccccc1NC(=O)c1nsc2ccccc12	i	i	i	nt	nt	i
C=Cc1ccc(Cn2c(C(=O)O)c(CNCc3ccccc3)c3ccc(C)cc32)cc1	i	i	i	i	nt	?
CN(C)c1ccc(Nc2ncnc3sc4c(c23)CCCC4)cc1	i	i	i	i	nt	i
c1ccc(Oc2ccc(-c3ccn[nH]3)cc2)cc1	i	14.1µM	i	i	i	i
Cc1ccc(N(C)C(=O)c2noc3c2CCCCC3)cc1C	i	i	i	nt	nt	i
O=C(COc1ccc2c(c1)CCC2)NCc1cccc(Cl)c1	i	20µM	i	i	i	i
COc1cccc(NC(=O)c2nc(SC)ncc2Cl)c1	i	i	i	i	i	i
COc1cccc(-n2c(=O)c3sc4ccccc4c3n(Cc3c(F)cccc3Cl)c2=O)c1	i	i	i	nt	nt	i
COC(=O)[C@H]1C[C@@]2(N3CCCC3)c3ccccc3N[C@H]2N1S(=O)(=O)c1ccc([N+](=O)[O-])cc1	nt	nt	nt	nt	nt	i
CCN(CC)C(=O)CNc1nnnn1-c1ccccc1	nt	nt	nt	nt	nt	i
CCc1nn(Cc2ccc(Cl)cc2)c(=O)c2cc3cc(C)ccc3n12	i	i	i	nt	nt	i
O=C(Nc1cccc(OC(=O)c2ccc(Br)o2)c1)c1ccccc1	i	22µM	i	i	?	i
CSc1ccc(-c2nc3cccc(C)n3c2Nc2ccc3c(c2)OCO3)cc1	i	i	i	nt	nt	?
CC(=NCc1ccccc1)c1ccc(O)cc1O	nt	i	i	i	nt	i
Nc1c(C(=O)c2ccc(Br)s2)oc2ccccc12	i	12.6µM	i	i	?	i
CCc1ccc(NC(=O)c2cc(C)nn2-c2ccccc2)cc1	i	16µM	i	i	i	i
CCc1cc(-c2n[nH]c(=S)n2CC)cs1	i	?	i	i	i	nt
COc1ccc(NC(=O)CC2C(=O)N(c3cccc(C)c3)C(=O)N2Cc2cccnc2)cc1 (centres undefined)	i	i	i	nt	nt	i
COC(=O)C12C=C3CC(c4ccc(C)s4)=C3C(=O)N1Cc1[nH]c3ccccc3c1C2 (centres undefined)	nt	nt	nt	nt	nt	i
Cc1cccc(COCC(CC(C)C)N2CCN(C(=O)c3ccc(C(C)(C)C)cc3)CCC2=O)c1 (centres undefined)	i	i	i	i	i	?
CCCCCCCCN1CCS(=O)(=O)N(Cc2ccc(F)cc2)C(C(=O)OC)C1 (centres undefined)	nt	nt	nt	nt	nt	i
O=C(CSc1c(Cl)cccc1Cl)N1CCC(c2nc3ccccc3s2)CC1	i	i	i	?	i	i
SMILES	ERG Ets-DNA blk	TDP43 rescue	Abeta rescue	aSyn yeast inh	Mito fusion act	FUS suppressor
COc1ccc(Oc2nc(C)nc3c2oc2ccccc23)cc1	i	15.8µM	i	i	i	i
Cc1ccc(/C(N)=N/OC(=O)Cc2cccc3ccccc23)cc1	i	14µM	i	i	i	i
CCN1C(=O)[C@@H]2[C@@H](c3ccc(-c4ccc(F)cc4)c(OC)c3)N3CCCC[C@@]3(C(=O)OC)[C@@H]2C1=O	i	?	i	i	?	?
Cc1cc(NC(=O)c2ccc(Br)o2)cc(-c2nc3ccccc3o2)c1O	i	i	i	i	nt	i
COc1ccc(S(=O)(=O)N(C)Cc2cccs2)cc1Br	i	16µM	i	i	i	i
CCCNC(=O)c1cnn2c(C(F)F)cc(-c3ccccc3)nc12	i	13µM	i	nt	nt	i
CCOC(=O)[C@@H]1[C@H]2COc3ccc(Br)cc3[C@@H]2N2C(=O)N(c3ccccc3)C(=O)[C@@]12C	i	35.5µM	i	?	i	i
COc1cccc(CNC(=O)c2ccc3nc(CCc4ccccc4)oc3c2)c1OC	i	i	i	nt	nt	i
Cc1cccc(-c2nc3ccccc3n2Cc2ccccc2)c1	i	11.2µM	i	nt	nt	i
CCN1C(=O)[C@H]2[C@@H](c3ccc(-c4ccc(C(C)=O)cc4)c(OC)c3)N3CCCC[C@@]3(C(=O)OC)[C@H]2C1=O	i	14µM	i	?	nt	?
O=C(Cn1cc(C(=O)c2ccncc2)c(=O)c2cc(F)ccc21)Nc1ccc(Cl)cc1	i	i	i	nt	nt	i
CCCC(=O)n1nc(-c2ccco2)nc1SCc1ccccc1	i	?	i	i	i	i
Cn1ccc2c(-c3ccc(CO)cc3)cc3c(c21)C1CCC3C1 (centres undefined)	nt	35µM	i	i	nt	?
CCN1C(C(=O)c2ccccc2)=C(OC(=O)C(C)C)c2ccccc2S1(=O)=O	i	17.8µM	i	nt	nt	i
O=C(CSc1ccc(-c2cccs2)nn1)N1CCCCCC1	nt	18µM	?	i	i	nt
Cc1cccc(Cn2c(C(C)O)nc3ccccc32)c1 (centres undefined)	i	i	i	i	i	i
O=C(COC(=O)c1ccc2ncsc2c1)NCc1ccc(F)cc1	i	i	i	i	i	i
COc1ccc(C(=O)/C=C/c2ccc(OC)c(O)c2)c(F)c1	i	22.4µM	i	i	i	nt
CCC[C@H]1[C@@H](NC(=O)C(c2ccccc2)c2ccccc2)CC[C@@]23CCCN2C(=O)CCC[C@@H]13	nt	nt	nt	nt	nt	i
CCOc1ccc(NC(=O)C2=C(C)C(=O)OC23CCC(C)CC3)cc1 (centres undefined)	i	20µM	?	i	i	i
CCN1CCN(C(=S)NCC2CCCO2)CC1 (centres undefined)	i	i	i	i	i	i
Cc1ccc(C2=NC3(CCCC3)NC2=S)cc1	i	?	?	i	i	i
COc1ccc([C@@H]2CC=C(C(=O)O)[C@H](c3ccc(Cl)cc3)N2S(=O)(=O)c2ccccc2C)cc1	i	18µM	i	i	i	?
Cc1cc(Oc2ccc(-c3ccccc3)cc2)n2ncnc2n1	i	18µM	i	i	i	i
CCc1ccc(-c2cc(C)no2)cc1S(=O)(=O)Nc1ccc(Cl)cc1	i	22µM	i	nt	nt	?
Cc1cccc(Nc2ncnc3onc(-c4ccc(F)cc4)c23)c1C	i	14µM	i	i	i	?
C#CCOCCOCCOCCNc1nc(N2CCN(C(=O)CCCCCCCCCCNC(=O)Cn3cc(C[C@@H](C)O)nn3)CC2)nc(N2CCN(C(=O)CCCCCCCCCCNC(=O)[C@@H](CCSC)n3cc(CCO)nn3)CC2)n1	i	i	i	i	i	3.98µM
